Measurements taken from PubChem BioAssay (NCATS).
“And” between values parts separate entries of the source, which are not always exact repeats. Equal entries are not always repeated. Records with an inconclusive call do not appear. The source made the active and inactive calls. Unless noted, the call rests on the fitted dose curve; in most records, active means well fitted curve in the direction sought with a large enough effect; inconclusive means small, poorly fitted or top-dose-only effect, or another doubt; inactive means no such curve, though single readings can be large; an effect the other way counts as inactive or inconclusive.

How the values were obtained:
[1] = biological target: Cytochrome P450 2C9 (Homo sapiens) (UniProt P11712); assay: Cytochrome P450 family 2 subfamily C member 9 (CYP2C9) small molecule antagonists: luciferase biochemical (cell-free) qHTS assay (AID 1645842; active means well fitted curve in the direction sought with a large enough effect in the repeat runs; an effect the other way counts as inactive or inconclusive; further: nearly all actives have a fitted effect of over 55% in size; further: potency means the concentration at half of the fitted maximal effect)
Cytochrome P450 2C9 (Homo sapiens), sequence (P11712 whole entry, looked up): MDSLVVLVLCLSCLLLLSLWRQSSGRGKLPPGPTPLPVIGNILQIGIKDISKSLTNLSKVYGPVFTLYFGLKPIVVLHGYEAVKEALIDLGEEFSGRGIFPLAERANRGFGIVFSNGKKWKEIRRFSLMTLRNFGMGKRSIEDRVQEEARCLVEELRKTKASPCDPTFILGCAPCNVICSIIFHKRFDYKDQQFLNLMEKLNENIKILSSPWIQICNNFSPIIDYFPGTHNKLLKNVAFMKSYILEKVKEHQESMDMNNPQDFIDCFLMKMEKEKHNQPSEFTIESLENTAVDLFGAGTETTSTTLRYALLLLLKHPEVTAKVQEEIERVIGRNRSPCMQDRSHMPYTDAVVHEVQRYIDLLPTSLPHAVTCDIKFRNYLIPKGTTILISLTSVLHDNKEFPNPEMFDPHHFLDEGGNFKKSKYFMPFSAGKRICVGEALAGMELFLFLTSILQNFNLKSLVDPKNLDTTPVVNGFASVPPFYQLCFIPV
Method in brief: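 P450-Glo CYP2C9 system: proluciferin substrate with enzyme in mix containing 0.4% BSA, 10 min at room temperature, then NADPH regeneration solution added and incubated 1 h at 37C. Detection reagent stopped reaction; luminescence read after 20 min as RLU.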

[2] = Primary qHTS for inhibitors of nuclear receptor binding SET domain protein 2 (NSD2) in an isogenic RCH-ACV NSD2 p.E1099K mutant (9B) (AID 1645876); further: nearly all actives have a fitted effect of over 70% in size; further: potency means the concentration at half of the fitted maximal effect
[3] = Primary qHTS for inhibitors of nuclear receptor binding SET domain protein 2 (NSD2) in an RCH-ACV wild type WT cells (2C) (AID 1645877); further: nearly all actives have a fitted effect of over 70% in size; further: potency means the concentration at half of the fitted maximal effect
[4] = biological target: N-terminal Xaa-Pro-Lys N-methyltransferase 1 (Homo sapiens) (UniProt Q9BV86); assay: Confirmatory qHTS for Inhibitors of N-terminal methyltransferase 1 (NTMT1): MTaseGlo Assay (AID 1645874); further: potency means the concentration at half of the fitted maximal effect; nearly all actives have a fitted effect of over 65% in size
N-terminal Xaa-Pro-Lys N-methyltransferase 1 (Homo sapiens), sequence (Q9BV86 whole entry, looked up): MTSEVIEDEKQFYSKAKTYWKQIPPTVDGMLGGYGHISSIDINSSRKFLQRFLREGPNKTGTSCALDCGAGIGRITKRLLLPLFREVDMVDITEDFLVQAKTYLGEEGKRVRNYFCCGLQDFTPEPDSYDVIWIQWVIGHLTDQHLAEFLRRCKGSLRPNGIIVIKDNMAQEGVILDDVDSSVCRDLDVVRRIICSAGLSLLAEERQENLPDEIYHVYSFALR
Method in brief: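 Inhibition was derived from luminescence after SAH-to-ATP conversion, scaled between no-enzyme and DMSO wells, then fitted by 4-parameter Hill. Conditions: 125 nM NTMT1, 100 uM SAM, 1 uM SPKRIA, 30 min RT.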

[5] = biological target: Catechol O-methyltransferase (Homo sapiens) (UniProt P21964); assay: Confirmatory Screen for Target Class Profiling of Small Molecule Inhibitors of Methyltransferases (AID 1745852); conditions: MTase-Glo luminescence, SAH detection, recombinant enzyme; measured here: COMT max response; stronger effect = lower value
Catechol O-methyltransferase (Homo sapiens), sequence (P21964 whole entry, looked up): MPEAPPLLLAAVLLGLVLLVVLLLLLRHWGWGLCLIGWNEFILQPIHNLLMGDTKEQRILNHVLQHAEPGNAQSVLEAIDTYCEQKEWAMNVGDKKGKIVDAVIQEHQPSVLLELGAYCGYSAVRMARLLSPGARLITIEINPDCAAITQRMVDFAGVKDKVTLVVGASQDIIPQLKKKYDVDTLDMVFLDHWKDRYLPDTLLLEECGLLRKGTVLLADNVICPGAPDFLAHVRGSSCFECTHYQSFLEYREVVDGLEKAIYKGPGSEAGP

## O=C(NCc1cccc(O)c1)c1cc2cc(F)ccc2[nH]1
[1]
  Potency: 13.5 µM (active)
[2]
  Potency: 18.3 µM (active)
[3]
  Potency: 20.5 µM (active)

## Cc1noc(=O)c2ccc(NC(=O)C(O)(CC(C)(C)c3cccc4c3OCC4)C(F)(F)F)cc12 (stereo not drawn)
[1]
  Potency: inactive

## COc1cc(N2CCC(N3CCN(C)CC3)CC2)ccc1Nc1ncc(Cl)c(-c2c[nH]c3ccccc23)n1
[1]
  Potency: 19 µM (active)
[4]
  Potency: 55.5 µM (active)
[2]
  Potency: 1.15 µM (active)
[3]
  Potency: 1.84 µM (active)
[5]
  activity: -23.6%

## O=C(Nc1c(-c2cccs2)nc2ccccn12)c1ccc(Cl)cc1
[1]
  Potency: 15.1 µM (active)
[2]
  Potency: inactive
[3]
  Potency: inactive

## CCCC1(c2ccccc2)NC(=O)N(CC(=O)N(C)Cc2c(F)cccc2Cl)C1=O (stereo not drawn)
[1]
  Potency: 12 µM (active)
[2]
  Potency: inactive
[3]
  Potency: inactive

## Cc1cc(C)nc(NS(=O)(=O)c2ccc(NC(=S)NC(=O)COc3ccc(Br)cc3Cl)cc2)n1
[1]
  Potency: 10.7 µM (active)
[2]
  Potency: inactive
[3]
  Potency: inactive

## C#CCN(Cc1cc2c(=O)n(C)c(CN3CCN(C)CC3)nc2cc1Cl)c1ccc(C(=O)NCc2cccnc2)cc1
[1]
  Potency: 12 µM (active)
[2]
  Potency: inactive
[3]
  Potency: inactive

## COC(=O)N(C)c1c(N)nc(-c2nn(Cc3ccccc3F)c3ncccc23)nc1N
[1]
  Potency: 23.9 µM (active)
[2]
  Potency: inactive
[3]
  Potency: inactive

## Cc1nc2ccc(Oc3ccc(F)cc3)cc2c(=O)n1C[C@H]1CCCN(C(C)C)C1
[1]
  Potency: inactive

## CC[C@H](CO)Nc1nc(NCc2ccc(-c3ccccn3)cc2)c2ncn(C(C)C)c2n1
[1]
  Potency: 0.19 µM (active)
[2]
  Potency: 0.459 µM (active)
[3]
  Potency: 0.23 µM (active)

## C[C@@H]([C@@H](O)c1ccc(O)cc1)N1CCC(O)(c2ccccc2)CC1
[1]
  Potency: inactive
[2]
  Potency: inactive
[3]
  Potency: inactive

## O=C(NCC(O)CO)c1ccncc1Nc1ccc(I)cc1F (stereo not drawn)
[1]
  Potency: 16.9 µM (active)

## O=C(CSc1nc2c(c(=O)n1-c1ccccc1)SCC2)Nc1ccc(-c2ccccc2)cn1
[1]
  Potency: 0.379 µM (active)
[2]
  Potency: 0.0365 µM (active)
[3]
  Potency: 0.0325 µM (active)

## CC(C)(C)Nc1nc(Nc2ccc(C(N)=O)cc2)cc(N)c1C#N
[1]
  Potency: 3.38 µM (active)
[2]
  Potency: 3.65 µM (active)
[3]
  Potency: 1.45 µM (active)

## O=S(=O)(c1ccccc1)c1cnc2c(N3CCNCC3)cccc2c1
[1]
  Potency: 0.338 µM (active)

## CC(C)S(=O)(=O)NC[C@H](C)c1ccc(NC(=O)c2cc(F)cc(F)c2)cc1
[1]
  Potency: 7.56 µM (active)
[2]
  Potency: inactive

## CC1(C)CC(=O)C2=C(C1)NC(=S)NC2c1cccc(O)c1 (stereo not drawn)
[1]
  Potency: 2.13 µM (active)
[2]
  Potency: 0.728 µM (active)
[3]
  Potency: 0.817 µM (active)

## c1cc(Nc2cc(C3CC3)[nH]n2)nc(Nc2ccc3nc[nH]c3c2)n1
[1]
  Potency: 9.52 µM (active)
[2]
  Potency: 0.417 µM (active)
[3]
  Potency: 0.468 µM (active)

## CCCCNc1ncc2c(-c3ccc(CN4CCN(C)CC4)cc3)cn(C3CCC(O)CC3)c2n1 (stereo not drawn)
[1]
  Potency: 15.1 µM (active)
[2]
  Potency: 1.64 µM (active) and 2.95 µM (active)
[3]
  Potency: 205 nM (active) and 332 nM (active) and 662 nM (active)

## CC(=O)N1CCN(Cc2ccc([C@H](C)Nc3nccc(N4C(=O)OC[C@@H]4C(C)C)n3)cc2)CC1
[1]
  Potency: 23.9 µM (active)
[2]
  Potency: inactive

## COc1ccc(C(=O)n2c(C)c(Cc3cccc(O[C@@H](C)C(=O)O)c3)c3cc(OC(F)(F)F)ccc32)cc1
[1]
  Potency: 19 µM (active)
[2]
  Potency: inactive
[3]
  Potency: inactive

## Cc1cc(N2CCN([C@@H]3CN[C@H](C(=O)N4CCSC4)C3)CC2)n(-c2ccccc2)n1
[1]
  Potency: inactive

## Cc1cc2c(F)c(Oc3ncnn4cc(OCC(C)O)c(C)c34)ccc2[nH]1 (stereo not drawn)
[1]
  Potency: 12 µM (active)
[2]
  Potency: 4.09 µM (active)
[3]
  Potency: 7.28 µM (active)

## COc1ccc(CNC(=O)c2cc(-c3cncc(C)c3)ncc2-c2nccs2)nc1OC
[1]
  Potency: 4.25 µM (active)
[2]
  Potency: inactive
[3]
  Potency: inactive

## Cc1c(C(=O)N2CCOc3ccc(-c4ccc(N)nc4)cc3C2)ccc(S(C)(=O)=O)c1F
[1]
  Potency: inactive
[2]
  Potency: 817 nM (active) and 1.32 µM (active)
[3]
  Potency: 1.83 µM (active) and 3.32 µM (active)

## COc1ccc(Cl)c(Nc2nc3ccccc3nc2NS(=O)(=O)c2cccc(NC(=O)C(C)(C)N)c2)c1
[1]
  Potency: 2.68 µM (active)
[2]
  Potency: 3.65 µM (active) and 5.9 µM (active)
[3]
  Potency: 4.09 µM (active) and 8.33 µM (active)

## CCOc1cc2ncc(C#N)c(Nc3ccc(F)c(Cl)c3)c2cc1NC(=O)/C=C/CN(C)C
[1]
  Potency: 3.79 µM (active)
[4]
  Potency: 1.2 µM (active)
[2]
  Potency: 459 nM (active) and 742 nM (active)
[3]
  Potency: 1.03 µM (active) and 590 nM (active)
[5]
  activity: -96.3%
